# According to PubChem BioAssay (NCATS):
# Records with an inconclusive call do not appear. A call without a number means that no potency is given here. Active and inactive are the calls of the source. Calls follow the shape of the dose curve; as a rule, active = well fitted curve in the direction sought with a large enough effect; inconclusive = small, poorly fitted or top-dose-only effect, or another doubt; inactive = no such curve, though single readings can be large; an effect the other way counts as inactive or inconclusive.
# Experiments:
# [1] = qHTS of pediatric cancer cell lines to identify multiple opportunities for drug repurposing: Primary screen for SJ-GBM2 cells (AID 1347091)
# Procedure, shortened: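 Cell viability, CellTiter-Glo luminescence; 500-1,000 cells/well, 8- or 11-point titration, 48 h compound exposure at 37 degrees C, 5% CO2. Controls: DMSO neutral, bortezomib 2.3 µM final as positive.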
# [2] = qHTS of pediatric cancer cell lines to identify multiple opportunities for drug repurposing: Primary screen for A673 cells (AID 1347092); also: nearly all actives have a fitted effect of over 45% in size
# Procedure, shortened: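 Luminescence from CellTiter-Glo, taken after 15 min at room temperature, served as the proxy for metabolically active cells following 48 h treatment. Both potency and efficacy were taken from curves fitted to the titration data.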
# [3] = qHTS of pediatric cancer cell lines to identify multiple opportunities for drug repurposing: Primary screen for SK-N-MC cells (AID 1347093)
# Procedure, shortened: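 Metabolically active cells were quantified by ATP-dependent luminescence (CellTiter-Glo, 15 min at room temperature) following 48 h treatment. Cells had been plated at 500-1,000 per well and settled for 5 h beforehand.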
# [4] = qHTS of pediatric cancer cell lines to identify multiple opportunities for drug repurposing: Primary screen for BT-37 cells (AID 1347094)
# Procedure, shortened: (§1)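 ATP-based luminescence (CellTiter-Glo) quantifies viability after a 48-hour exposure. Compounds are dosed across 8 or 11 final concentrations; DMSO and 2.3 µM bortezomib serve as controls.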
# [5] = qHTS of pediatric cancer cell lines to identify multiple opportunities for drug repurposing: Primary screen for NB-EBc1 cells (AID 1347095)
# Procedure, shortened: as §1
# [6] = qHTS of pediatric cancer cell lines to identify multiple opportunities for drug repurposing: Primary screen for U-2 OS cells (AID 1347096); also: nearly all actives have a fitted effect of over 50% in size
# Procedure, shortened: (§2)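 Cells (500-1,000/well) rested 5 h, then received compounds for 48 h; metabolically active cells were measured by CellTiter-Glo luminescence. Final concentrations spanned up to 46 µM (MIPE, 11-point) or 0.59 nM-46 µM (NPC, 8-point) in primary screens, 11-point in follow-ups.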
# [7] = qHTS of pediatric cancer cell lines to identify multiple opportunities for drug repurposing: Primary screen for SK-N-SH cells (AID 1347098); also: nearly all actives have a fitted effect of over 65% in size
# Procedure, shortened: as §2
# [8] = qHTS of pediatric cancer cell lines to identify multiple opportunities for drug repurposing: Primary screen for NB1643 cells (AID 1347099); also: nearly all actives have a fitted effect of over 50% in size
# Procedure, shortened: as §1
# [9] = qHTS of pediatric cancer cell lines to identify multiple opportunities for drug repurposing: Primary screen for LAN-5 cells (AID 1347100)
# Procedure, shortened: as §2
# [10] = qHTS of pediatric cancer cell lines to identify multiple opportunities for drug repurposing: Primary screen for Saos-2 cells (AID 1347097); also: nearly all actives have a fitted effect of over 40% in size
# Procedure, shortened: as §1
# Potency is read from the fitted curve at half-maximal effect.
SMILES,Potency [1],Potency [2],Potency [3],Potency [4],Potency [5],Potency [6],Potency [7],Potency [8],Potency [9],Potency [10]
Cc1cccc(C)c1OCC(C)N (stereo unspecified),inactive,inactive,inactive,inactive,inactive,inactive,inactive,inactive,inactive,
CN1[C@@H]2CCC[C@@H]1CC(NC(=O)c1nn(C)c3ccccc13)C2 (stereo partly specified),inactive,inactive,inactive,inactive,,inactive,,,inactive,inactive
O=C(CCN1CCN(C(=O)OCc2cc(Cl)cc(Cl)c2)CC1)c1ccc2[nH]c(=O)oc2c1,inactive,inactive,inactive,inactive,inactive,inactive,,,inactive,
Cc1ccccc1C(C(=O)NC1CCCCC1)N(C(=O)Cn1ccnc1C)c1cccc(F)c1 (stereo unspecified),inactive,inactive,23.5 µM (active),inactive,,inactive,inactive,inactive,inactive,
COc1cc(O)c2c(c1)C(=O)c1cc(C)cc(O)c1C2=O,inactive,inactive,inactive,inactive,inactive,,inactive,inactive,inactive,
CN(C)C1CCN(C(=O)c2ccc(NC(=O)Nc3nc(N4CCOCC4)nc(N4CCOCC4)n3)cc2)CC1,0.105 µM (active),0.0118 µM (active),0.0166 µM (active),0.0273 µM (active),1.32 µM (active),,,0.372 µM (active),0.187 µM (active),0.166 µM (active)
COc1ccc2c(Oc3ccc(NC(=O)c4c(C)n(CC(C)(C)O)n(-c5ccccc5)c4=O)nc3)ccnc2c1,0.469 µM (active),inactive,29.6 µM (active),,,inactive,,inactive,inactive,
Cc1c(O)cccc1C(=O)N[C@@H](CSc1ccccc1)[C@H](O)CN1C[C@H]2CCCC[C@@H]2C[C@@H]1C(=O)NC(C)(C)C,18.7 µM (active),23.5 µM (active),16.6 µM (active),,,,,,,26.4 µM (active)
N[C@H](CSC(c1ccccc1)(c1ccccc1)c1ccccc1)C(=O)O,5.26 µM (active),9.35 µM (active),14.8 µM (active),,11.8 µM (active),inactive,inactive,inactive,,9.35 µM (active)
O=C(NOCC(O)CO)c1cc(Br)c(F)c(F)c1Nc1ccc(I)cc1F (stereo unspecified),inactive,9.35 µM (active),0.132 µM (active),inactive,,,0.341 µM (active),,inactive,
O=c1c(-c2ccc(O)cc2)coc2cc(O)ccc12,inactive,inactive,,inactive,inactive,inactive,,inactive,inactive,inactive
Nc1ncnc2c1nc(Cl)n2[C@@H]1O[C@H](CO)[C@@H](O)[C@@H]1O,11.8 µM (active),23.5 µM (active),26.4 µM (active),,inactive,,,16.6 µM (active),,inactive
CCCCCN(C)CCC(O)(P(=O)(O)O)P(=O)(O)O,inactive,inactive,,inactive,inactive,inactive,inactive,inactive,inactive,inactive
CCOC1OC(=O)C[C@H]1NC(=O)[C@@H]1CCCN1C(=O)[C@@H](NC(=O)c1ccc(N)c(Cl)c1)C(C)(C)C (stereo partly specified),1.87 µM (active),0.118 µM (active),14.8 µM (active),,8.33 µM (active),inactive,,,0.833 µM (active),1.18 µM (active)
O=c1cc(-c2ccc(O)cc2)oc2cc(O)cc(O)c12,1.32 µM (active),1.18 µM (active),,3.06 µM (active),4.69 µM (active),,,0.469 µM (active),3.32 µM (active),14.8 µM (active)
Cc1ccc(F)c(NC(=O)Nc2ccc(-c3cccc4[nH]nc(N)c34)cc2)c1,23.5 µM (active),14.8 µM (active),20.9 µM (active),,,,24.1 µM (active),,20.9 µM (active),18.7 µM (active)
O=c1cc(CN2CCOCC2)occ1OCCCCCSc1ccnc2cc(C(F)(F)F)ccc12,1.32 µM (active),14.8 µM (active),1.32 µM (active),,,,,inactive,,4.18 µM (active)
COCCOc1nc(-c2ccc(Cl)c(Cl)c2)n(-c2ccc(NC(=O)CCl)cc2)n1,16.6 µM (active),4.69 µM (active),4.69 µM (active),,16.6 µM (active),,,16.6 µM (active),18.7 µM (active),
Nc1ncnc2ccccc12,inactive,23.5 µM (active),,inactive,inactive,inactive,,,inactive,inactive
Clc1cc(Cl)cc(CNc2ncncc2-c2ccc3c(c2)OCO3)c1,18.7 µM (active),14.8 µM (active),13.2 µM (active),,11.8 µM (active),inactive,,,,16.6 µM (active)

SMILES,Potency [1],Potency [2],Potency [3],Potency [4],Potency [5],Potency [6],Potency [7],Potency [8],Potency [9],Potency [10]
CO[C@@H](C(=O)N1Cc2[nH]nc(NC(=O)c3ccc(N4CCN(C)CC4)cc3)c2C1)c1ccccc1,0.187 µM (active),5.9 µM (active),0.118 µM (active),,,18.7 µM (active),2.15 µM (active),0.118 µM (active),0.0372 µM (active),0.833 µM (active)
N#CC1(c2ccc(NC(=O)c3cccnc3NCc3ccncc3)cc2)CCCC1,inactive,inactive,inactive,,inactive,,inactive,inactive,inactive,
O=c1c(O)c(-c2ccc(O)cc2)oc2cc(O)cc(O)c12,14.8 µM (active),14.8 µM (active),11.8 µM (active),,9.35 µM (active),inactive,,11.8 µM (active),6.62 µM (active),inactive
O=C(OCC#CCSc1nnc(-c2cccc3ccccc23)o1)c1cc2ccccc2s1,inactive,inactive,inactive,inactive,,,,inactive,inactive,inactive
C=C1C(=O)OC(CCCCCCCC)C1C(=O)O (stereo unspecified),20.9 µM (active),inactive,,inactive,,inactive,,inactive,inactive,
CC(C)(C)COc1ccc(-n2cc(C(=O)O)cn2)cc1C#N,inactive,inactive,,inactive,,inactive,,,inactive,inactive
CN(C)CCC=C1c2ccccc2COc2ccc(CC(=O)O)cc21,inactive,18.7 µM (active),,inactive,inactive,inactive,,,inactive,inactive
NC(=O)c1cccc2[nH]c(-c3ccc([C@H]4CCCN4)cc3F)nc12,inactive,11.8 µM (active),,,18.7 µM (active),inactive,,,,inactive
COc1cccc2c1CCCC2CCCN1CCN(C2CCCCC2)CC1 (stereo unspecified),18.7 µM (active),inactive,18.7 µM (active),,,inactive,,,26.4 µM (active),
CN1CCN(CCOc2cc(OC3CCOCC3)c3c(Nc4c(Cl)ccc5c4OCO5)ncnc3c2)CC1,9.35 µM (active),11.8 µM (active),11.8 µM (active),7.69 µM (active),,,13.6 µM (active),,18.7 µM (active),
O=C(O)C=Cc1ccc(O)c(O)c1,inactive,11.8 µM (active),2.64 µM (active),,,,24.1 µM (active),20.9 µM (active),3.72 µM (active),23.5 µM (active)
O=C(Nc1c(Cl)cncc1Cl)c1ccc(OC(F)F)c(OCC2CC2)c1,inactive,inactive,,inactive,inactive,inactive,,,inactive,
COc1cc2ncnc(-n3nc(-c4ccccn4)nc3N)c2cc1OC,14.8 µM (active),3.72 µM (active),4.69 µM (active),,14.8 µM (active),inactive,,4.69 µM (active),,4.69 µM (active)
COc1ccccc1N1CCN(CCCNc2cc(=O)n(C)c(=O)n2C)CC1,inactive,inactive,,inactive,inactive,inactive,inactive,inactive,inactive,inactive
CCCCC1C(=O)N(c2ccccc2)N(c2ccccc2)C1=O,inactive,inactive,,inactive,inactive,inactive,inactive,inactive,inactive,
COc1ccc(-n2c(C)c([N+](=O)[O-])c3ccc(O)cc32)cc1,inactive,7.43 µM (active),1.18 µM (active),,inactive,inactive,19.2 µM (active),5.9 µM (active),inactive,inactive
CN(C[C@@H]1COCCO1)S(=O)(=O)Nc1ccc2ccc3ncc(-c4cnn(C)c4)cc3c(=O)c2c1,0.372 µM (active),7.43 µM (active),2.96 µM (active),,7.43 µM (active),,17.1 µM (active),,14.8 µM (active),
Cc1cc(OCCCc2c(C(=O)O)n(Cc3cccnc3)c3c(-c4c(COc5ccc(N6CCN([S+](C)(=O)[O-])CC6)cc5)nn(C)c4C)cccc23)cc(C)c1Cl,23.5 µM (active),23.5 µM (active),5.9 µM (active),,23.5 µM (active),inactive,,23.5 µM (active),,18.7 µM (active)
N#C[C@H]1C[C@H]2C[C@@H]2N1C(=O)[C@@H](N)C12CC3CC(CC(O)(C3)C1)C2,inactive,inactive,,inactive,inactive,inactive,24.1 µM (active),,,
CC(C)NCC(O)COc1cccc2[nH]ccc12 (stereo unspecified),inactive,inactive,,inactive,inactive,inactive,inactive,inactive,inactive,
